Inconclusive results are not listed. Calls of active or inactive are those of the source. The call rests on the fitted dose curve; in most records, active means well fitted inhibition curve with a large enough effect; inconclusive means small, poorly fitted or top-dose-only effect; inactive means no such curve, though single readings can be large or run the other way.
Target: N-terminal Xaa-Pro-Lys N-methyltransferase 1 (Homo sapiens) (UniProt Q9BV86)
Assay: qHTS Assay for Inhibitors of N-terminal methyltransferase 1 (NTMT1): MTaseGlo Assay Confirmatory Screen, Round 1
Settings: Recombinant NTMT1, MTase-Glo SAH luminescence; series mostly up to 57.1 µM; activity change, negative = inhibition: at the top concentration
Excerpt: Assay Submitter (PI): Rong Huang Ph.D, Purdue University, West Lafayette, IN 47907 The N-terminal methytransferase 1 is the first methyltransferase that methylates protein alpha-N-amines and plays an important role in regulating cell mitosis, chromatin interactions and DNA repair. It is observed to be over-expressed in various cancer patient tissues like malignant melanoma and colorectal cancer tissues. Knockdown of NTMT1 in cancer cells causes cell mitotic defects and enhances sensitivity to DNA damaging chemotherapeutics. […] These critical cellular processes in which NTMT1 is implicated, coupled with emerging links to cellular dysfunction, strengthen the inference that NTMT1 is a compelling novel anticancer target. Progress have been made in understanding the molecular properties of NTMT1 and the biological consequences of protein alpha-N-terminal methylation, but there are no specific small molecule probes available for NTMT1 to fully characterize its MTase activity. To address this unmet need, a panel of assay is created and established to enable quantitative high-throughput screening (qHTS) for novel, potent, and selective small molecule NTMT1 inhibitors. Two orthogonal qHTS that use different reagents (ThioGlo vs. MTaseGlo) are developed for primary robotic screening against the NCATS chemical library of more than 400,000 small molecules. Identified inhibitors are reacquired, validated, and further characterized. MTaseGlo Assay is a luminescence screen that measure the activity of methyltransferases based on the reaction product S-adenosyl homocysteine (SAH). The substrate SAM is converted to SAH upon enzyme activation. MTase-Glo reagent and detection solution convert SAH to ATP and measure the light from the luciferase reaction. […] Early Translation Branch (ETB) National Center for Advancing Translational Sciences (NCATS) National Institute of Health (NIH)
Materials: NTMT1 enzyme, substrate SPKRIA, control peptide RCC1-6 is provided by the Huang laboratory. MTaseGlo Assay: In brief, 3 µL of enzyme mixture (final concentrations of 125 nM and 100 µM for NTMT1 and SAM, respectively) into all wells of a 1,536-well solid-bottom white plate (Greiner Bio One, Monroe, NC). 23 nL of DMSO or Ac-RCC1-10 (final concentration range 234 nM to 143 microM) was transferred via Wako Pin-tool (Wako Automation, Richmond, VA) and incubated (RT) for ~15 minutes. Next, 1 µL of substrate (final concentration 1 µM) or buffer was dispensed, and the reaction proceeded for 30 minutes (RT, protected from light) followed by a 1 microL addition of [5X] MTase-Glo Reagent(R). Samples were incubated (RT, protected from light) for 30 minutes to allow for SAH to be converted to ADP, followed by a 5 microL addition of [1X] MTase-Glo Detection Solution(R) to allow for ADP to be converted to ATP, which was then detected with a luciferase reaction. Samples were centrifuged for 15 seconds at 1,000 RPM's, followed by a RT incubation for 30 minutes. Plates were then read using Luminescence optics on a ViewLux detector. Data were normalized to no-enzyme (0% activity) and no-inhibitor (DMSO; 100%) controls, and the resulting percent inhibition data were fitted to a 4-parameter Hill equation using Graphpad Prism.

Sequence of N-terminal Xaa-Pro-Lys N-methyltransferase 1 (Homo sapiens) (Q9BV86 whole entry, looked up): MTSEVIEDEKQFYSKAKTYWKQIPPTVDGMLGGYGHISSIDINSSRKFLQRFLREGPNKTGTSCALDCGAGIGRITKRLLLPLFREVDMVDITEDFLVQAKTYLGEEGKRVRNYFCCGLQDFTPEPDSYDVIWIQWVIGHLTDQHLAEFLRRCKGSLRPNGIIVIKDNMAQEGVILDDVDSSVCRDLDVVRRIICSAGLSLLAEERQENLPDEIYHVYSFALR

Row | Compound | activity change, negative = inhibition
1 | Nc1ncnc2c1ncn2[C@@H]1O[C@H](COP(=O)(O)OP(=O)(O)OP(=O)(O)O)[C@H]2OC3(O[C@H]21)C([N+](=O)[O-])=CC(=[N+]([O-])[O-])C=C3[N+](=O)[O-] (stereo partly drawn) | 481% (inactive)
2 | COc1cc2nc(N3CCCN(C)CC3)nc(N(C)C3CCN(C)CC3)c2cc1OC | -10.2% (inactive)
3 | Nc1ncnc2c1ncn2[C@@H]1O[C@@H]2COP(O)(=S)O[C@H]2[C@H]1O (stereo partly drawn) | 2.01% (inactive)
4 | CCN(CC)c1ncnc2c1ncn2[C@@H]1O[C@H](COP(=O)(O)OP(=O)(O)C(Br)(Br)P(=O)(O)O)[C@@H](O)[C@H]1O | 6% (inactive)
5 | Nc1ncnc2c1ncn2[C@@H]1O[C@H](COP(=O)(O)CP(=O)(O)O)[C@@H](O)[C@H]1O | 4.38% (inactive)
6 | CCNC(=O)[C@H]1O[C@@H](n2cnc3c(N)ncnc32)[C@H](O)C1O (stereo partly drawn) | -1.75% (inactive)
7 | Nc1ncnc2c1nc(Sc1ccc(Cl)cc1)n2[C@@H]1O[C@@H]2COP(O)(=S)O[C@H]2[C@H]1O (stereo partly drawn) | 11.2% (inactive)
8 | Nc1ncnc2c1ncn2[C@@H]1O[C@@H]2CO[P@](=O)(S)O[C@H]2[C@H]1O | -6.04% (inactive)

Source: PubChem BioAssay AID1347145 (National Center for Advancing Translational Sciences (NCATS), 2019)
